Test [1] can be described thus: sensitizers of A549 cells to miR-34 induction, primary screen, imaging, A549 dox-inducible miR-34, nuclei and caspase counts (AID 1347080). To be noted: A549 miR-34 inducible, Hoechst nuclei count, 48 h.
A short description of test [2]: survival rescue of mitochondrial mutant cells in low glucose, primary screen, MELAS cybrids, Rieske KO mouse fibroblasts, CellTiter-Glo (AID 1508586;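 active = mean z-score across replicates of 1.96 or higher in either the MELAS or the Rieske mutant cell line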;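 note: z relative to plate mean and SD of compound and empty wells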).
Test [3] has as its target NAD(+) hydrolase SARM1 (Homo sapiens) (UniProt Q6SZW1). Nature of the test: SARM1 TIR NADase inhibitors, cell lysate, NAD-Glo luminescence (AID 1508614;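 active = compound whose remaining NAD level is above about 45 nM, limit read from the data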;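 note: higher remaining NAD means stronger inhibition of SARM1 NADase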). To be noted: SAM-TIR HEK293T lysate NADase, at 1 µM, stronger effect = higher value.
The target of test [4] is Mitogen-activated protein kinase 7 (Homo sapiens) (UniProt Q13164). Nature of the test: ERK5 transactivation activators in reporter cells, primary screen, cell-based, HTS (AID 1508626;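 active = luciferase signal above three times the same-plate solvent-only control wells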;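 note: luciferase driven by Gal4-ERK5 fusion binding five Gal4 sites before minimal TATA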). The note with it: HeLa Gal4-ERK5 transactivation, 18 h, at 5 µM, stronger effect = higher value.
Test [5] in a line: LFS_MB_P medulloblastoma growth inhibition, cell-based, chromothripsis tumors, cisplatin or BGB combos (AID 1671449; in the data active = inhibition above about 80%;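 note: cells exposed for 96 hours; 0% = vehicle DMSO and 100% = killing by high DMSO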). The note with it: LFS_MB_P medulloblastoma cells.
Test [6] is described as follows: HDN33 neuroblastoma growth inhibition, cell-based, chromothripsis tumors, cisplatin or BGB combos (AID 1671450; in the data active = inhibition above about 80%;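 note: cells exposed to compound for four days; 0% = vehicle DMSO and 100% = cell killing by high DMSO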). To be noted: HDN33 neuroblastoma cells, stronger effect = higher value.
Test [7] in a line: ICB984 medulloblastoma cell growth inhibition, synergistic combos for chromothripsis tumors, cisplatin or BGB combos (AID 1671451; call rule not given here;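 note: cells exposed for 96 hours before readout; 0% = vehicle DMSO and 100% = killing by high DMSO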). To be noted: ICB984 medulloblastoma cells, drug combinations, stronger effect = higher value.
The nature of test [8]: LFS_MB_1R medulloblastoma cell growth inhibition, synergistic combos for chromothripsis tumors, cisplatin or BGB combos (AID 1671452; in the data active = inhibition above about 80%;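 note: cells exposed for 96 hours before readout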). To be noted: LFS_MB_1R medulloblastoma cells, stronger effect = higher value.
Test [9] can be described thus: HTB85 osteosarcoma cell growth inhibition, synergistic combos for chromothripsis tumors, BGB or cisplatin IC20 combos (AID 1671453; in the data active = inhibition above about 80%;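 note: cells exposed for 96 hours before readout; 0% = vehicle DMSO and 100% = high DMSO killing control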). To be noted: HTB85 osteosarcoma cells, drug combinations, stronger effect = higher value.
Test [10] can be described thus: CRL2098 osteosarcoma cell growth inhibition, synergistic combos for chromothripsis tumors, BGB or cisplatin IC20 combos (AID 1671454; in the data active = inhibition above about 80%;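 note: cells exposed for 96 h before readout; 0% = vehicle DMSO and 100% = killing by high DMSO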). To be noted: CRL2098 osteosarcoma cells, drug combinations, stronger effect = higher value.
The nature of test [11]: HD-MB03 medulloblastoma cell growth inhibition, synergistic combos for chromothripsis tumors, BGB or cisplatin IC20 combos (AID 1671455; in the data active = inhibition above about 83%;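 note: 0% = vehicle DMSO and 100% = high DMSO as cytotoxic control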). The note with it: HD-MB03 medulloblastoma cells, stronger effect = higher value.
Test [12] in a line: viability rescue of complex I mutant cybrids, primary screen, cell-based, galactose medium, ATP luminescence (AID 1645843;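 active = z-score of at least 1.8 in each of two replicates, scored against plate mean and spread of sample wells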;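 note: positive z means more ATP and so rescue of galactose-driven cybrid death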). To be noted: complex I mutant cybrid cells, 72 h, stronger effect = higher value.
[13] abbreviates: stronger effect = lower value, cell number ratio, induced over uninduced.
The mark [14] stands for this setting: measured here: relative caspase fold change +Dox/-Dox.
Setting [15] is: measured here: total cells with miR-34 induction, stronger effect = lower value.
Setting [16] is: measured here: total cells without miR-34 induction.
The mark [17] stands for this setting: MELAS cybrid survival, CellTiter-Glo 48 h, stronger effect = higher value.
Setting [18] is: Rieske KO mouse fibroblast survival, CellTiter-Glo 72 h.
Where [19] appears, read: measured here: combination with BGB IC40, at 0.05 µM.

Where “and” joins values, the source holds several entries; their conditions need not be identical. Equal values may be shown once. Calls of active or inactive are those of the source.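 Rule for the calls, unless noted: active = compounds whose cell count with miR-34 switched on is under 0.7 times the count with it off; inactive = the rest.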

Sequence of NAD(+) hydrolase SARM1 (Homo sapiens) (Q6SZW1 whole entry, looked up, the tested form may be a part): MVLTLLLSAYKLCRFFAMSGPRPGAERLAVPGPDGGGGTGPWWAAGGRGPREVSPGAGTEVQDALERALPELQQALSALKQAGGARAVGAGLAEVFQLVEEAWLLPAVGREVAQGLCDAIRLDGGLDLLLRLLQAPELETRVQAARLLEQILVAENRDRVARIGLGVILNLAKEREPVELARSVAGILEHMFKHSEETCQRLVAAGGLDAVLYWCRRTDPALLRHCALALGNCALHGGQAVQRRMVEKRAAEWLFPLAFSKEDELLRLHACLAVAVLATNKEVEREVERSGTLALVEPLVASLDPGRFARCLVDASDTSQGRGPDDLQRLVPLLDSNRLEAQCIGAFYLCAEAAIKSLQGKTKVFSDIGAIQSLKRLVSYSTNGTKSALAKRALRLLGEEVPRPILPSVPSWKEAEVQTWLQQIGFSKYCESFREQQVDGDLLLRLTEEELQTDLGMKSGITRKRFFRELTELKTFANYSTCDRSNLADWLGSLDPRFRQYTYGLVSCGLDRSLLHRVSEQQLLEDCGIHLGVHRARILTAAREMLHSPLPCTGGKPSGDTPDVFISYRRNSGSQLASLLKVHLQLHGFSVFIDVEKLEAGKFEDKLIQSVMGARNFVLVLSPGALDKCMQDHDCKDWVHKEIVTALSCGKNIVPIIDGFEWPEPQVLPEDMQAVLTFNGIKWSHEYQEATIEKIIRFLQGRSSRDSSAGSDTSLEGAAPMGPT
Sequence of Mitogen-activated protein kinase 7 (Homo sapiens) (Q13164 whole entry, looked up, the tested form may be a part): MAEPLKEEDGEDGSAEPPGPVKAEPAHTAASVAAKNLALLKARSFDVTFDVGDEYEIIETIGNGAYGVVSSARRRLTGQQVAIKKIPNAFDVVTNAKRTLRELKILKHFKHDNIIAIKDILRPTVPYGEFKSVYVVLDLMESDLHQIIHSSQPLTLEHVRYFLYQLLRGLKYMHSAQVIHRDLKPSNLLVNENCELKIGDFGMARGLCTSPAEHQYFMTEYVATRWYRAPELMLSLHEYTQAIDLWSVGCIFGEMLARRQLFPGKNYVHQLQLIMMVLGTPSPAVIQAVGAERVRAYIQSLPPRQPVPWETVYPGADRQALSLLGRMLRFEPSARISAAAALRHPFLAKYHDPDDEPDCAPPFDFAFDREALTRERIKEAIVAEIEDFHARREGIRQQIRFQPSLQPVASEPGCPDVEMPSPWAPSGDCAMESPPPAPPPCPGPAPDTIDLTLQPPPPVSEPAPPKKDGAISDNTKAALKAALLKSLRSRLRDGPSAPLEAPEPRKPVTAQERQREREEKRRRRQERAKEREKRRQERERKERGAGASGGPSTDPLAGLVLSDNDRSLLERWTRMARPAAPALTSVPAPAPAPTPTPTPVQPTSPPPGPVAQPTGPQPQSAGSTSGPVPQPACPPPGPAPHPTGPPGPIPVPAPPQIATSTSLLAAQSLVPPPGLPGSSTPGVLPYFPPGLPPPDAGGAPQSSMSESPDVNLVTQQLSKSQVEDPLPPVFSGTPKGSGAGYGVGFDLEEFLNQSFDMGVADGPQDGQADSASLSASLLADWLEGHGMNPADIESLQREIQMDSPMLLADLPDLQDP

As to `CC1CCc2cc(F)cc3c(=O)c(C(=O)O)cn1c23` (stereo not given), the fold change in test [1] (setting [13]) is 0.911 (inactive) and 0.884 (inactive) and 0.854 (inactive); in test [1] (setting [14]), 1.2 and 1.04 and 2.46. Besides, the cell count was 8860 and 8230 and 11600 in test [1] (setting [15]); 9730 and 9310 and 13600 in test [1] (setting [16]). Besides, the z-score in [2] (setting [17]) is -0.14 (inactive) and 1.18 (inactive); in [2] (setting [18]), -0.162 and -0.0831. For the same compound, the remaining NAD in test [3] was 10 nM (inactive). In addition, the luciferase signal in [4] is 60 AU (inactive). Further, the inhibition is 39.2% (inactive) and -31.9% (inactive) in test [5] (at 0.5 µM, stronger effect = higher value); -29.5% and 27.9% in test [5] (measured here: combination with BGB IC20, at 0.005 µM); -17.3% and 13.7% in test [5] (measured here: combination with BGB IC40, at 0.005 µM); -16.4% and 38.8% in test [5] (setting [19]); 98.2% and -27% in test [5] (measured here: combination with cisplatin, at 0.5 µM, stronger effect = higher value); -36.8% and -23.2% in test [5] (measured here: combination with cisplatin, at 5 µM, stronger effect = higher value). In addition, the inhibition in [6] (BGB combo, at 5 µM) was -3.97% and 10%; in [6] (at 0.5 µM), 3.55% (inactive) and 8.84% (inactive); in [6] (cisplatin combo, at 5 µM), 2.48% and 8.76%; in [6] (measured here: with BGB IC20 combination, at 0.5 µM) it was 18.5% and 19.1%; in test [6] (measured here: with cisplatin IC20 combination, at 0.5 µM) it was -0.119% and -5.91%; in test [6] (single agent, at 5 µM) it was 0.699% and -7.13%. The inhibition in test [7] (BGB IC20 combo, at 0.005 µM) was -7.37% and -18.9%; in test [7] (BGB IC40 combo, at 0.005 µM), -12.9% and -43.9%; in test [7] (BGB IC40 combo, at 0.05 µM), -20% and -12.5%; in test [7] (at 0.5 µM) it was -19.2% (inactive) and -16.4% (inactive); in [7] (cisplatin combo, at 0.05 µM) it was -20% and -16.9%; in test [7] (cisplatin combo, at 0.5 µM), -31% and -15.5%. Also, the inhibition in test [7] (cisplatin combo, at 5 µM) was -18.9% and -31.7%; in test [7] (measured here: 5 uM single agent, at 5 µM), -15.3% and -14.5%; in test [8] (at 0.5 µM), -3.56% (inactive) and 7.41% (inactive); in [8] (setting [19]), -7.45% and -3.94%; in [8] (measured here: combination with cisplatin, at 0.5 µM), 23.1% and 16.6%; in [8] (measured here: combination with cisplatin, at 5 µM) it was 7.04% and -25.3%. Further, the inhibition in test [9] (at 0.5 µM) was -21.3% (inactive) and 5.14% (inactive); in [9] (measured here: with BGB IC20, at 0.5 µM), -53.3% and -0.618%; in test [9] (measured here: with BGB IC20, at 5 µM), -33.8% and -1.4%; in test [9] (measured here: with cisplatin IC20, at 0.5 µM), -16.2% and -0.916%; in [9] (measured here: with cisplatin IC20, at 5 µM) it was -23.6% and -6.11%; in [9] (single agent, at 5 µM), -1.52% and 15.2%. Besides, the inhibition is -7.35% (inactive) and -5.05% (inactive) in test [10] (at 0.5 µM); 15.7% and -0.776% in [10] (measured here: combination with BGB at IC20, at 0.5 µM); -17.1% and 17.1% in test [10] (measured here: combination with cisplatin at IC20, at 0.5 µM); -4.42% (inactive) and 1.31% (inactive) in test [11] (at 0.5 µM); -11.9% and -3.2% in test [11] (measured here: combo with BGB at IC20, at 0.5 µM); 7.79% and 0.674% in test [11] (measured here: combo with cisplatin at IC20, at 0.5 µM).

As to `COc1ccc(C(=O)NCc2ccc(OCCN(C)C)cc2)cc1OC`, the fold change was 0.832 (inactive) and 1.01 (inactive) and 0.841 (inactive) in [1] (setting [13]); 0.68 and 1.38 and 1.73 in test [1] (setting [14]). Also, the cell count in test [1] (setting [15]) is 8010 and 10500 and 9070; in test [1] (setting [16]), 9630 and 10400 and 10800. Besides, the z-score in test [2] (setting [17]) is 0.424 (inactive) and 1.16 (inactive); in test [2] (setting [18]) it was -0.0117 and -0.161; in test [12], 0.35 (inactive) and 0.59 (inactive). The remaining NAD in test [3] was 14 nM (inactive).

In the case of `COc1cc(C(=O)NC2CCCNC2)cc(OC)c1OC` (stereo not given), the fold change is 0.933 (inactive) and 1.06 (inactive) in test [1] (setting [13]); 1.12 and 0.508 in [1] (setting [14]). For the same compound, the cell count in test [1] (setting [15]) was 9210 and 8810; in test [1] (setting [16]) it was 9870 and 8310. The z-score is -0.284 (inactive) and -1.2 (inactive) in test [2] (setting [17]); -0.165 and -1.23 in [2] (setting [18]); 0.125 (inactive) in [12].

Turning to `O=c1cc(CO)occ1O`, the fold change in test [1] (setting [13]) was 0.923 (inactive); in test [1] (setting [14]), 0.344. For the same compound, the cell count was determined as 9020 in test [1] (setting [15]) and 9780 in test [1] (setting [16]). Moreover, the z-score was 0.152 (inactive) in [2] (setting [17]), -0.154 in test [2] (setting [18]) and 1.06 (inactive) in [12].

Regarding `COc1cc2c(cc1OC)C(=O)C(CC1CCN(Cc3ccccc3)CC1)C2` (stereo not given), the fold change in test [1] (setting [13]) was 0.863 (inactive) and 0.884 (inactive); in test [1] (setting [14]) it was 1.25 and 2.01. Moreover, the cell count in test [1] (setting [15]) is 8000 and 11200; in test [1] (setting [16]), 9270 and 12700. For the same compound, the z-score in [2] (setting [17]) is 1.84 (inactive); in [2] (setting [18]), 0.641; in test [12] it was -0.225 (inactive). For the same compound, the remaining NAD in [3] is 10 nM (inactive). The luciferase signal in test [4] was 32 AU (inactive).

Values taken from PubChem BioAssay.
